Shown are actives, neighbours in structure and some others; about 2.6% of the full set was active somewhere.
A549 tox – Nrf2 qHTS screen for inhibitors: counterscreen for cytotoxicity | A549 ARE-Fluc cells, CellTiter-Fluor viability, 18-24 h | Potency, µM (doses to about 46 µM), inactives show at the top dose activity change, negative = cytotoxicity, most hits filed as inhibitors | 390,000 compounds, 0.16% hits | AID 504648, 2011; also: potency is read from the fitted curve at half-maximal effect; % is scaled to controls: 0 for no effect and ±100 for the full control effect
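Cytotoxicity counterscreen: CellTiter-Fluor fluorescence was measured in A549 ARE_Fluc cells after 18-24 h of compound exposure in a concentration series. The subsequent BugLite luminescent read reports ARE-luciferase activity.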
Nrf2 activator – qHTS of Nrf2 Activators | 410,000 compounds, 0.31% hits | AREc32 ARE-luciferase reporter (MCF7-derived line), luminescence, 24 h | Potency, µM (highest dose often 46.1 µM), for the others: at the top dose activation, hits mostly activators; also: potency is read from the fitted curve at half-maximal effect; % of control where 0% means no effect; nearly all actives have a fitted effect of over 65% in size
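Cells of the AREc32 ARE-luciferase line are plated in OPTI-MEM containing 5% FBS and left overnight at 37 deg C. Compounds are pinned in, incubation continues 24 hr, and firefly luciferase signal is then measured.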
TCR activator – Activators of T cell receptors: qHTS campaign. primary human leukocytes, anti-CD3, IL-2 HTRF, 48 h. Potency, µM (highest dose often 9.22 µM), for the others: at the top dose activation of IL-2 secretion, actives largely listed as activators. 330,000 tested, under 10 active. AID 504894, 2011; also: % of control where 0% means no effect
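Readout: HTRF IL-2, Eu-cryptate/d2 antibody pair, 320nm excitation, 665nm emission. Stimulus: a-CD3 beads, no co-stimulation. Cells: primary human leukocytes. Exposure: 48 hr with compound.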
Nrf2 inh – Nrf2 qHTS screen for inhibitors; Potency, µM (series often up to 46 µM), for inactives: at the highest dose activity change, negative = inhibition, usual class: inhibitors; A549 ARE-Fluc reporter, luciferase luminescence, 18-24 h; 360,000 compounds, 2.1% hits; also: potency is read from the fitted curve at half-maximal effect; % is scaled to controls: 0 for no effect and ±100 for the full control effect; nearly all actives have a fitted effect of over 60% in size
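Two sequential reads on A549 ARE_Fluc cells exposed to compound for 18-24 h: a CellTiter-Fluor fluorescence read for viability, then a luciferase luminescence read for Nrf2/ARE activity.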
A-T KAP1 phos – qHTS Assay for Identifying a Potential Treatment of Ataxia-Telangiectasia | F2112 A-T fibroblasts, KAP-1 phosphorylation AlphaLISA; neocarzinostatin DNA damage 30 min before lysis | Potency, µM (highest dose often 57.5 µM), without a hit: at the top dose activation, actives largely listed as activators | 320,000 compounds, 0.19% hits; also: potency is read from the fitted curve at half-maximal effect; % of control where 0% means no effect; nearly all actives have a fitted effect of over 45% in size
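hTERT-immortalized A-T patient fibroblasts (F2112), 500 cells/well in OPTI-MEM, 1% FBS, got compounds for 60 min, then NCS for 30 min at 37C. Lysates were then assayed for phospho-KAP-1 by AlphaLISA (anti-pKAP1 donor, anti-KAP1 acceptor beads), 6 hr at 25C.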
CCT chaperon mod – High-Throughput Screening for Modulators of Cytosolic Chaperonin Activity | purified chaperonin ATPase assay, HTRF ADP detection, 30 min | activity change, % (concentration not given with the values), hits read low | 360,000 compounds, 0.3% hits | AID 651819, 2012; in the data active = activity change below about -30%; also: % is scaled to controls: 0 for no effect and ±100 for the full control effect
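We incubate TRiC, 40 or 20 nM final, with library compounds at 76 uM and 10 uM ATP for 30 min at 37 °C. ADP formed is detected with Transcreener HTRF reagents after 30 min at room temperature.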
* hit, by the source's call; u = inconclusive; x = not tested or not shown; ! = a repeat was not active; [ ] = dose if it differs, or a comment. Unless noted, calls follow the shape of the dose curve; as a rule, active = well fitted curve in the direction sought with a large enough effect; inconclusive = small, poorly fitted or top-dose-only effect, or another doubt; inactive = no such curve, though single readings can be large; an effect the other way counts as inactive or inconclusive.

SMILES	A549 tox	Nrf2 activator	TCR activator	Nrf2 inh	A-T KAP1 phos	CCT chaperon mod
COc1ccc([N+](=O)[O-])cc1C1NN=C(c2ccccc2O)S1 (stereo not given)	-24%	4.5µM*	-1%	u	8%	0
Cc1ccc(C(=O)O)cc1NC(=O)c1cccs1	2%	0%	-2%[46.1 µM]	0%	11%	-2
COc1ccc(CCNC(=O)C(=O)NCC2OCCN2S(=O)(=O)c2ccc3c(c2)OCCO3)cc1OC (stereo not given)	-6%	0%	0%	u	-2%	-3
Cc1cccc(-c2nc3c4ccccc4nc(NCc4ccccc4Cl)n3n2)c1	1%	9%	x	u	x	x
COc1ccc(S(=O)(=O)N(CC(=O)NCc2ccccn2)c2ccc(Cl)cc2)cc1	3%	2%	2%	0%	-2%	-2
CCOC(=O)/C=C(\C)N1N=C(c2ccccc2)CC1c1ccccc1 (stereo not given)	-5%	13µM*	-5%	u	-1%	-13
N=c1c2c(ccn1-c1ccccc1)Oc1ccc3ccccc3c1C2c1ccccc1 (stereo not given)	u	x	x	16µM*	x	x
O=C(Cn1cnc2ccccc2c1=O)Nc1ccc2c(c1)OCO2	9%	3%	-1%[46.1 µM]	u	4%	0
Cc1cc(C)cc(N(CCC#N)C(=O)CSC2=Nc3ccccc3C3CC=NN23)c1 (stereo not given)	u	6%	-2%	23µM*	3%	-1
CN(c1ccccc1)S(=O)(=O)c1cccc(NC(=O)Cc2n[nH]c(=O)c3ccccc23)c1	-9%	0%	8%	16µM*	22%	0
CC(/C=N/NC(=O)CSc1nnc(SCc2ccccc2)s1)=C\c1ccco1	-1%	11µM*	1%[46.1 µM]	1%	-3%	-1
Cc1oc(-c2ccccc2F)nc1CS(=O)(=O)CC(=O)N1CCOCC1	7%	-1%	-2%	-13%	0%	1
Cc1cc(C)nc(SCNC(=O)c2ccc(F)cc2)n1	1%	0%	3%	4%	0%	-32*
CCCCOC(=O)c1[nH]c2c(c1C)C(=O)CC(c1cc(OC)c(OC)c(OC)c1)C2 (stereo not given)	-29%	5%	2%	13µM*	-10%	0
COc1ccc(N(CC(=O)NCCc2ccc(C)cc2)S(=O)(=O)c2c(C)noc2C)cc1	-19%	2%	-2%	23µM*	6%	0
C[C@@H](NC(=O)c1coc(=O)c(Br)c1)c1ccccc1	-12%	11µM*	12%[46.1 µM]	u	-5%	-2
O=C(/C=C/c1ccccc1)NC(=S)NNC(=O)c1cnccn1	-28%	-1%	1%	7.3µM*	6%	-1
Cc1ccc(CNc2ccc(-c3nc(-c4cccnc4)no3)cc2[N+](=O)[O-])cc1	-23%	0%	x	29µM*	x	x
Cc1oc(-c2cccc(Br)c2)nc1Cn1c(SCc2cccc(F)c2)nc2cccnc21	-25%	0%	x	13µM*	x	x
Fc1ccc(N2CCN(C(=S)NCC3CCCO3)CC2)cc1 (stereo not given)	4%	-1%	-1%	-24%	-1%	-2
COc1ccc(C(=O)Nc2ccc3c(c2)N(C2CCCC2)C(=O)c2ccccc2S3)cc1OC	-7%	-1%	x	x	x	x
COc1ccc(-c2noc(C3CCCN(S(=O)(=O)c4cccc(Cl)c4C)C3)n2)cc1OC (stereo not given)	-3%	0%	-1%	u	5%	1
CCCCCn1nnnc1-c1nc2cc(C)c(C)cc2[nH]c1=O	x	2%	x	x	x	-2
Cc1c(Cl)cccc1NC(=O)c1ccc2nc(C(C)C)oc2c1	-7%	0%	x	x	x	x
CCCCn1cnc2cc(NCc3ccccc3Cl)ccc21	u	3%	x	u	x	x
SMILES	A549 tox	Nrf2 activator	TCR activator	Nrf2 inh	A-T KAP1 phos	CCT chaperon mod
Cc1nc([N+](=O)[O-])c(Sc2nc3ccccc3[nH]2)n1Cc1ccccc1	-26%	u	1%[46.1 µM]	u	7%	-1
O=S(=O)(c1ccc(-c2csc(Nc3ccc(F)cc3)n2)cc1)N1CCCC1	-29%	2%	4%[46.1 µM]	18µM*	7%	-3
COc1ccc(NS(=O)(=O)c2ccc3oc(SC(C)C(N)=O)nc3c2)cc1 (stereo not given)	-3%	3%	1%	23µM*	5%	-1
Cc1ccc2nc(COc3cccc(NC(=O)COc4ccccc4F)c3)cc(=O)n2c1	0%	6%	x	x	x	x
CC(C)(C)OC(=O)CNC(=O)c1[nH]cnc1C(=O)N[C@@H](CCCCNC(=O)OC(C)(C)C)C(=O)OC(C)(C)C	-4%	5%	4%	u	6%	-4
CCCSc1nc2c(cnn2-c2ccc(C)cc2)c(=O)[nH]1	-22%	1%	4%[46.1 µM]	18µM*	5%	3
CC(C)(C)OC(=O)N(CCc1ccccc1)Cc1ccccc1OCc1cccc(NC(=O)C2CC2)c1	-11%	5%	-3%	21µM*	x	1
CN(C)c1ccc(-c2[nH][nH]c(=O)c2NC(=O)c2ccc3ccccc3n2)cc1	x	20%	x	x	x	-1
CCOC(=O)c1c(C)[nH]c(C)c1S(=O)(=O)NCC1CCN(Cc2ccccc2OC)CC1	0%	0%	-3%	1%	-5%	-2
O=C(CC1N=C2c3ccccc3N=C(SCc3cccc(Cl)c3)N2C1=O)NCCc1ccccc1 (stereo not given)	-26%	-1%	x	x	x	x
CC1(CCc2ccccc2)NC(=O)N(CC(=O)Nc2c(F)cccc2F)C1=O (stereo not given)	1%	-1%	6%	-19%	2%	-51*
CCc1ccccc1NC(=O)c1ccc2c(c1)N(Cc1cccc(Cl)c1)C(=O)c1ccccc1S2(=O)=O	3%	0%	x	3%	x	x
Cc1ccc(C2=CC(C)(c3ccc(C)cc3)Nc3nc(C(F)(F)F)nn32)cc1 (stereo not given)	-6%	6%	-4%[46.1 µM]	u	7%	0
COc1ccc(/C=C/C(=O)Nc2ccc(C(C)=O)cc2)cc1S(=O)(=O)N1CCOCC1	x	-2%	x	x	x	1
Cc1cc(C(=O)O)ccc1NCc1cccnc1	4%	0%	x	6%	3%	-4
COc1ccc2c(c1)sc1nc(-c3ccccc3)cn12	-6%	-2%	-26%	18µM*	u	-2
NC(Cc1ccccc1)C(O)c1ccco1 (stereo not given)	-3%	x	x	15%	x	x
N#Cc1ccc(COC(=O)c2ccccn2)cc1	x	x	x	x	-4%	x
O=C(NC(c1ccc(Cl)cc1)c1cc(Cl)c2cccnc2c1O)c1cccnc1 (stereo not given)	u	3%	3%[46.1 µM]	10µM*	-12%	1
Cc1cccc(COCC(CC(C)C)N2CCN(C(=O)c3ccc(C(C)(C)C)cc3)CCC2=O)c1 (stereo not given)	u	-6%	-6%	23µM*	8%	-3
O=C(Nc1ccc(S(=O)(=O)N2CCCCC2)cc1)c1ccc(Cl)nc1	-12%	0%	-3%	18µM*	15%	2
Cc1cc(NC(=O)COC(=O)c2c(C)noc2C)ccc1Br	1%	0%	x	u	0%	1
